Source: the supplement of paper PMC10338343

Tested on: MILI (PIWIL2) piRISC loaded with L1MC piRNA (26 nt)
Test: pre-steady-state target cleavage rate (min^-1); guide: L1MC piRNA 5'p-UAACUAAAUACUAUGCAAGCUGUAGG; MIWI and MILI are mouse PIWI proteins and EfPiwi is from a freshwater sponge; tags in brackets are library labels; higher = faster piRNA-guided slicing of the target
Settings: auxiliary factor: none (no GTSF1)
Outline: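 Cleave-'n-Seq used a transcribed, DNA-blocked target RNA library at 0.1 nM and active affinity-purified piRISC with one synthetic guide at 1 nM, with or without 500 nM GTSF1 partner protein, in HEPES–potassium acetate buffer at 33 °C for 0–8 or 0–960 min. Uncleaved targets were sequenced and normalised to depth and to weakly complementary targets, and three trials were pooled with k3 capped at 0.0001 min^-1. The pre-steady-state cleavage rate was estimated by a burst-and-steady-state fit.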

pre-steady-state target cleavage rate, < 0.0001:
UCCUGGAUGAGCUUGCAUAGAUAUUACAAA
UCCUGGAUGUCGAACCAAGUAUUUAGUUA
UCCUGGAUGUCGAACGAUAGUUAAUAGUUA
UCCUGGAUGUCGAACGUAUCUUAUUAGUUA
UCCUGGAUGUCGAACCAUAGUAUGUUAGUUA
